Screening results deposited in PubChem by SRMLSC.
An excerpt weighted towards active compounds, which were near 6.5% of everything screened.
MK inhibit = blocks S. pneumoniae mevalonate kinase; inhibition, % at 10 µM; 65,000 compounds, 0.48% hits; AID 555; purified MK, PK/LDH-coupled NADH absorbance 340 nm;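 active = ranked among the strongest by inhibition in the single 10 µM screen, a fixed top-ranked set picked for dose follow-up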
Spn PMK inh = S. pneumoniae PMK inhibition; purified PMK, PK/LDH-coupled NADH absorbance 340 nm; inhibition, % at 10 µM; 65,000 compounds, 0.49% hits; AID 539;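 active = top-ranked compounds by inhibition in the single 10 µM screen, taking a fixed number of the strongest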;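 note: 0% = full reaction with DMSO carrier and 100% = background rate without enzyme reaction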
Fluor 339 460 = intrinsic fluorescence of library compounds, ex339/em460 – biochemical, MLSMR library, data from DPM-DC assay, artefact control, profiling panel; compound autofluorescence, ex339/em460 nm, NADH buffer; active compounds read high; 1 = no-compound wells, NADH background; fluorescence fold increase at 10 µM; 65,000 compounds, 5.5% hits; AID 709;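 active = at 10 µM, mean starting fluorescence two-fold or more over control wells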;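 note: signal is the first read of a kinetic run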
A340 absorber = absorbance at 340 nm; compound absorbance at 340 nm, fold over control; fold change at 10 µM; 65,000 tested, under 10 active; AID 708;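 active = at 10 µM dose, initial 340 nm absorbance at least 2 fold that of control wells; inactive = change under 2 fold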;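 note: initial absorbance extrapolated from kinetic A340 decline of NADH oxidation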
Spn DPM-DC inh = inhibitors of Streptococcus pneumoniae diphosphomevalonate decarboxylase; AID 556; purified DPM-DC, PK/LDH coupled NADH fluorescence; calls only at 10 µM; 65,000 compounds, 0.49% hits;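 active = the 320 compounds with the highest percent inhibition in the single-dose primary screen, excluding strongly autofluorescent ones, cut at about 32% in these data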;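 note: kinetic rate of NADH fluorescence loss reporting ADP formed by the decarboxylase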
NADH enzymes = inhibitors of enzymes used to reach an NAD/NADH endpoint | coupled PK/LDH NADH assays, four targets | 65,000 compounds, 0.02% hits | IC50, µM (series often up to 10 µM), inactives show at the highest dose inhibition;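 active = single-dose screening hits from any of four coupled enzyme assays that gave an IC50 when retested across doses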;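 note: the DPM-DC format reads NADH fluorescence rather than 340 nm absorbance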
An asterisk follows results filed as active; i = inactive; / = not tested or not shown; + = active, no number.

SMILES | MK inhibit | Spn PMK inh | Fluor 339 460 | A340 absorber | Spn DPM-DC inh | NADH enzymes
CCc1cc(C(=O)COc2ccccc2F)c(O)cc1O | 6.0 | 2.0 | 0.87 | 1.1 | i | 4.0%
O=C(c1cnn2c(C(F)F)cc(-c3ccccc3)nc12)N1CCOCC1 | 7.0 | 13.0 | 3.7* | 1.06 | / | 10.0%
Cc1cc(N)c(-n2cc3c(=O)n(C)c(=O)n(C)c3c2)cc1C | 7.0 | 15.0 | 2.68* | 1.02 | i | 10.0%
Cc1coc2cc3oc(=O)c4c(c3cc12)CCCC4 | 6.0 | 1.0 | 1.79 | 1.1 | i | 4.0%
Cc1ccc(S(=O)(=O)N2CCN(Cc3ccccc3C(F)(F)F)CC2)cc1 | 44.0* | 5.0 | 1.04 | 1.08 | i | 16.0%
Cc1ccc(C2NC(=O)c3c(sc4c3CCN(C)C4)N2)o1 (centres undefined) | 5.0 | 7.0 | 1.6 | 1.07 | i | 9.0%
COC(=O)c1cc(Cl)c(NS(=O)(=O)c2ccccc2)cc1OC | 0.0 | 11.0 | 1.89 | 1.03 | + | 15.0%
COc1ccc(-c2cc(=O)oc3c(C)c(O)c(CN(C)C)cc23)cc1 | 8.0 | 5.0 | 2.39* | 1.15 | i | 12.0%
Cc1nc2[nH]c(=O)c3c(n2n1)NC1=C(C(=O)CC(C)(C)C1)C3c1ccc(F)cc1 (centres undefined) | 1.0 | 8.0 | 3.78* | 1.08 | / | 5.0%
Nc1nc(CN2CCN(c3ccccn3)CC2)nc(Nc2ccc(Cl)cc2)n1 | 8.0 | 11.0 | 1.16 | 1.04 | i | 7.0%
CCCCN(C)C(=O)c1c[nH]c2ccc(S(=O)(=O)N3CCOCC3)cc2c1=O | 0.0 | 8.0 | 2.17* | 1.05 | / | 4.0%
CCOc1nc(-c2ccc(C)cc2)ccc1-c1noc(-c2cccnc2)n1 | 9.0 | 3.0 | 2.99* | 1.09 | i | 10.0%
CC1C2CC(CC1(C)C)N(C(=O)Nc1ccc3nccnc3c1)C2 (centres undefined) | 3.0 | 0.0 | 2.24* | 1.06 | / | 2.0%
CN1CCN(c2ncnc3c2[nH]c2ccc(F)cc23)CC1 | 8.0 | 0.0 | 2.32* | 1.11 | / | 4.0%
CC(=O)COc1cc(C)cc2oc(=O)c(C)c(C)c12 | 10.0 | 9.0 | 3.88* | 1.05 | / | 10.0%
CCCNC(=O)NC(=O)COC(=O)c1ccc(OC)c(S(=O)(=O)N2CCCc3ccccc32)c1 | 0.0 | 4.0 | 1.13 | 1.03 | i | 1.0%
CN(C)S(=O)(=O)c1ccc(N2CCOCC2)nc1 | 6.0 | 8.0 | 1.14 | 1.04 | i | 8.0%
CCN(CC)S(=O)(=O)c1cccc(-c2nnc(SCC(=O)c3cc(C)n(C)c3C)o2)c1 | 0.0 | 12.0 | 1.05 | 1 | i | 4.0%
COC(=O)c1ccc(NC(=O)CSc2nnc(CNc3ccc(F)cc3)n2C)cc1 | 11.0 | 12.0 | 1.07 | 1.01 | i | 8.0%
Cc1nnc(Sc2nc3c(c(=O)[nH]c(=O)n3C)n2Cc2ccccc2Cl)s1 | 4.0 | 8.0 | 1.09 | 1.05 | i | 4.0%
O=C(c1cccs1)N(CCO)Cc1cc2cc3c(cc2[nH]c1=O)OCCO3 | 0.0 | 1.0 | 2.55* | 1.15 | i | 7.0%
OC1(CN2CCOCC2)C2CN3CCN(C2)CC1(c1ccccc1)C3 (centres undefined) | 9.0 | 28.0* | 1.1 | 0.98 | i | 12.0%
O=C(Nc1ccc(N2CCOCC2)cc1)Nc1ccc2nc(-c3ccco3)c(-c3ccco3)nc2c1 | 3.0 | 0.0 | 1.06 | 1.02 | i | 3.0%
CCC(C)(C)n1nnnc1CN(Cc1cccs1)Cc1cc2cc(OC)ccc2[nH]c1=O | 9.0 | 8.0 | 1.68 | 1.01 | i | 7.0%
COCCn1cc(C(=O)N2CCC(C)CC2)c2c3ccccc3n(C)c2c1=O | 8.0 | 9.0 | 4.76* | 1.09 | / | 9.0%
SMILES | MK inhibit | Spn PMK inh | Fluor 339 460 | A340 absorber | Spn DPM-DC inh | NADH enzymes
CCCCc1cc(=O)oc2c(CN(C)C)c(O)ccc12 | 10.0 | 8.0 | 3.59* | 1.11 | / | 9.0%
O=C(c1ccccc1F)N1CCC(N2CCCCCC2)CC1 | 31.0 | 0.0 | 1.07 | 1.05 | i | 10.0%
Cc1cc(C)nc(SCC(=O)NCc2ccco2)n1 | 4.0 | 19.0 | 1.1 | 1.06 | i | 8.0%
COc1ncnc2c1oc1nc(C(C)C)c3c(c12)CC(C)(C)OC3 | 2.0 | 5.0 | 1.11 | 1.07 | i | 2.0%
Cc1ccc2[nH]c3c(N4CCCCCC4)ncnc3c2c1 | 0.0 | 8.0 | 1.29 | 1.05 | i | 3.0%
CCN1CCN(C(=O)c2cc3c(-c4ccc(Cl)cc4)nn(C)c3s2)CC1 | 0.0 | 0.0 | 1.83 | 1.05 | i | 8.0%
NC(=O)c1c(C(F)(F)F)cc(-c2ccccc2)nc1NCCO | 7.0 | 9.0 | 3.74* | 1.09 | / | 8.0%
Cn1c(-c2ccccc2)c(CCO)c2ccccc21 | 0.0 | 0.0 | 1.37 | 0.99 | i | 2.0%
COc1cccc(OCCOc2c(OC)cccc2OC)c1 | 7.0 | 6.0 | 1.05 | 1.01 | i | 4.0%
Cc1cccn2c(=O)c3cc(C(=O)Nc4ccc(N(C)C)cc4)n(C)c3nc12 | 5.0 | 7.0 | 1.27 | 1.11 | i | 4.0%
Cc1cccn2c(=O)c3cc(C(=O)NC(C)C)c(=N)n(Cc4ccncc4)c3nc12 | 9.0 | 4.0 | 3.72* | 1.04 | / | 7.0%
COc1ccc(-n2nc(C(=O)NCC(=O)NCc3ccco3)c3ccccc3c2=O)cc1 | 7.0 | 5.0 | 1.15 | 1.02 | i | 4.0%
COc1ccccc1-c1cc(C(=O)Nc2ccccc2SC)no1 | 5.0 | 11.0 | 2.84* | 1.03 | i | 15.0%
CC1CCN(S(=O)(=O)c2ccc(NC(=O)CN3CCN(C)CC3)cc2)CC1 | 48.0* | 13.0 | 1.13 | 1.03 | i | 20.0%
COc1ccc(C2CCCN2C(=O)Nc2ccc(F)cc2)cc1OC (centres undefined) | 10.0 | 6.0 | 1.01 | 1.03 | i | 5.0%
COc1ccccc1NC(=O)C1=C(C)NC2=C(C(=O)CCC2)C1c1ccc2c(c1)OCO2 (centres undefined) | 0.0 | 7.0 | 2.48* | 1.07 | + | 13.0%
Cn1c(=O)c2c(-c3ccccc3)n3c4ccccc4ncc3c2n(C)c1=O | 7.0 | 6.0 | 3.86* | 1.07 | / | 7.0%
CCCN(CC(=O)c1cc(C)n(C)c1C)S(=O)(=O)c1cccc(C(F)(F)F)c1 | 6.0 | 8.0 | 2.93* | 1.01 | + | 15.0%
Cc1ccc2[nH]c(=O)c(-c3noc(C(C)C)n3)cc2c1 | 4.0 | 0.0 | 2.21* | 1.08 | / | 2.0%
O=C1CCCC2=C1C(c1ccncc1)c1c(nc(SCc3ccccc3)[nH]c1=O)N2 (centres undefined) | 10.0 | 0.0 | 2.19* | 1.1 | / | 5.0%
OCCNc1nc2ccc(Cl)cc2[nH]1 | 0.0 | 6.0 | 1.06 | 1 | i | 2.0%
COCCOC(=O)C1=C(C)NC2=C(C(=O)CC(C)(C)C2)C1c1cccnc1 (centres undefined) | 11.0 | 11.0 | 3.81* | 1.05 | / | 11.0%
CCc1nc2c(sc3nc(N4CCOCC4)c4c(c32)CC(C)(C)OC4)c(=O)o1 | 0.0 | 7.0 | 1.12 | 1.03 | i | 3.0%
COC(=O)c1cc(OC)c(OC)c(OC)c1N | 11.0 | 4.0 | 2.3* | 1.06 | i | 7.0%
CCCc1nc2oc3c(NCc4ccccn4)ncnc3c2c2c1COC(C)(C)C2 | 4.0 | 5.0 | 2.66* | 1.03 | i | 9.0%
COc1ccc(CNC(=O)C(C)OC(=O)c2cccn2C)cc1 (centres undefined) | 2.0 | 7.0 | 1.01 | 1 | i | 3.0%
